Screens: PubChem BioAssay, National Center for Advancing Translational Sciences (NCATS)
SMN2 splice enh: qHTS Assay for Enhancers of SMN2 Splice Variant Expression; HEK293 SMN2-luciferase splicing reporter, luminescence, 30-36 h; Potency, µM (doses to about 46.1 µM), for inactives: at the top dose activity change, positive = activation, hits mostly activators; actives 2.8% (n = 210,000); also: % of control where 0% means no effect; nearly all actives have a fitted effect of over 55% in size
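qHTS luciferase splicing reporter: luminescence rises when SMN2 exon 7 is included in transfected HEK293 cells. Compound exposure lasted 30-36 h at 37C, with 4.5 mM final sodium butyrate as control, followed by a ONE-Glo read.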
Rab9 prom act: qHTS Assay for Rab9 Promoter Activators; actives 2.8% (n = 320,000); Huh7 Rab9 promoter-luciferase reporter, luminescence, 24 h; AID 485297, 2010; Potency, µM (doses to about 9.22 µM), inactives show top-dose activation, negative = inhibition, most hits filed as activators; also: % of control where 0% means no effect; nearly all actives have a fitted effect of over 60% in size
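Luminescence from Amplite-detected luciferase (10 minutes, ambient) reports Rab9 promoter activation. Before that, stable Rab9-luciferase Huh7 cells (1500/well, reduced-serum OP-MEM I plus 10% FBS) were exposed to compound for 24 hours at 37C.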
KinaseGlo FLuc: Counterscreen for Luciferase (Kinase-Glo TM) Inhibition; Luciferin 4-monooxygenase (Photuris pensylvanica), Q27757; Kinase-Glo luciferase, ATP luminescence, 8 min; Potency, µM (titrated, usually from 38.3 µM), for inactives: at the highest dose activity change, negative = inhibition, actives largely listed as inhibitors; actives 0.28% (n = 200,000); also: % is scaled to controls: 0 for no effect and ±100 for the full control effect; nearly all actives have a fitted effect of over 60% in size
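Compound is pinned into ATP-containing buffer (10 uM ATP, imidazole pH 7.2, 7 mM MgCl2). Kinase-Glo luciferase reagent is then added. Light output is recorded following an 8-min room-temperature incubation.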
NPC1 prom act: qHTS Assay for NPC1 Promoter Activators; AID 485313, 2010; actives 2.4% (n = 320,000); Huh7 NPC1 promoter luciferase reporter, 24 h; Potency, µM (top dose mostly 9.22 µM), for inactives: top-dose activation, actives largely listed as activators; also: % of control where 0% means no effect; nearly all actives have a fitted effect of over 60% in size
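Luminescence read-out of NPC1 promoter-driven luciferase in stably transfected Huh7 cells; compounds delivered in DMSO and left 24 h at 37C, 5% CO2, qHTS titration format.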
FLuc counter: qHTS profiling assay for firefly luciferase inhibitor/activator using purifed enzyme and Km concentrations of substrates (counterscreen for miR-21 project); purified FLuc, Km substrates, luminescence inhibition; actives 6.9% (n = 360,000); Potency, µM (series often up to 57.5 µM), for the others: at the highest dose activity change, negative = inhibition, usual class: inhibitors; Luciferin 4-monooxygenase (Photinus pyralis), P08659;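 also: plate controls were vehicle for no effect and reference inhibitor for full effect; nearly all actives have a fitted effect of over 55% in size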
Target sequence (P08659 whole entry, looked up): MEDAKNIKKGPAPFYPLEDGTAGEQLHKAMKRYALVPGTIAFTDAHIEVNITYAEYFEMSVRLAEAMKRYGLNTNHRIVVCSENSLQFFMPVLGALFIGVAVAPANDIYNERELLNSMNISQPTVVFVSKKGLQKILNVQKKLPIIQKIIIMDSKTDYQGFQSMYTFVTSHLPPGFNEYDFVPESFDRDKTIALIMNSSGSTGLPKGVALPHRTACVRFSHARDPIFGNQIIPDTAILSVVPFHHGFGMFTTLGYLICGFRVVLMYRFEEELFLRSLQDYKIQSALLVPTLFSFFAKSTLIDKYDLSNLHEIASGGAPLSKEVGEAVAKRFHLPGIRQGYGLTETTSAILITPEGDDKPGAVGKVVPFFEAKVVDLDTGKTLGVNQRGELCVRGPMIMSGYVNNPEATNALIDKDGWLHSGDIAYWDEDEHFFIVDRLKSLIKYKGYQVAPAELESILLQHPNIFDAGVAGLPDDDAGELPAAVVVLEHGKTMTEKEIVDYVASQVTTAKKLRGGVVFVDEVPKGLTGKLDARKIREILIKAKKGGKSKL
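Biochemical qHTS of compounds, final roughly 60 µM downward over six points, against 10 nM purified firefly luciferase using Km concentrations of substrates (10 uM D-luciferin, 10 uM ATP) in Tris acetate pH 7.5 buffer; luminescence output.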
ELG1 genotox: qHTS screen for small molecules that induce genotoxicity in human embryonic kidney (HEK293T) cells expressing luciferase-tagged ELG1; HEK293T ELG1-luciferase reporter, luminescence, 16 h; actives 1.3% (n = 330,000); Potency, µM (highest dose often 46 µM), for inactives: top-dose activity change, positive = activation, hits mostly activators; also: % of control where 0% means no effect; nearly all actives have a fitted effect of over 60% in size
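Luminescence read-out: rising ELG1-luciferase signal, reflecting elevated ELG1 protein under genetic stress, flags genotoxic compounds. Cells were treated for 16 hr at 37 °C before ONE-Glo detection.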
Numbers without * were called inactive; ? = inconclusive; / = no result given; [ ] = another dose, or the depositor's remark. Rows were chosen to be rich in hits. Some 7.5% of all compounds tested hit in one or more screens of this group. Calls follow the shape of the dose curve; as a rule, active = well fitted curve in the direction sought with a large enough effect; inconclusive = small, poorly fitted or top-dose-only effect, or another doubt; inactive = no such curve, though single readings can be large; an effect the other way counts as inactive or inconclusive. Potency is read from the fitted curve at half-maximal effect.

SMILES	SMN2 splice enh	Rab9 prom act	KinaseGlo FLuc	NPC1 prom act	FLuc counter	ELG1 genotox
COc1cc(/C=C2\N=C3CCCCCN3C2=O)ccc1O	?	16%	-8%	2%	17µM*	?
COc1cccc(-c2cc(=O)c3ccc(OC)cc3o2)c1	13µM*	/	-1%	/	/	/
CC(=O)NC(C)C(=O)OCC(=O)c1ccc(-c2ccccc2)cc1 (stereo not drawn)	7%	-4%	3%	-3%	13µM*	11%
Cc1ccc(-n2nnc(-c3cccnc3Cl)n2)cc1	/	0.79µM*	/	0.79µM*	0.76µM*	5.8µM*
Cc1cccc(CNC(=O)c2cccc(NC(=O)N3CCSc4ncccc43)c2)c1	/	/	/	/	-12%	/
CC1CC(C)CN(S(=O)(=O)c2ccc3c(c2)CC(C)N3C(=O)C2CC2)C1 (stereo not drawn)	/	-5%	/	-3%	5%	-3%
COc1ccc(NC(=S)Nc2ccc(OC)cc2OC)c(OC)c1	-4%	-4%	-1%	4%	0%	-1%
CC1CCC(=C(C#N)C(=O)Nc2cccc(Cl)c2)CC1 (stereo not drawn)	-11%	-6%	-5%	-1%	24µM*	-1%
CCOCCCN1CC(=O)N2[C@@H](Cc3c([nH]c4ccccc34)C2(C)C)C1=O	/	-1%[1.84 µM]	/	0%	1%	-4%
Cc1ccc(C(=O)c2ccc(N3CCOCC3)c(F)c2)cc1	-39%	30%	7%	19%	17µM*	9%
COc1ccc(Cl)cc1C(=O)O/N=C(\N)c1ccccn1	/	13%	/	4µM*	?	?
Cn1nc(C(=O)NCc2ccccc2)c2ccccc2c1=O	8%	9%	1%	0%	-1%	?
COc1ccc(OCC(=O)N(C)Cc2ccccc2)cc1	1%	7%	-3%	-6%	-1%	6%
COc1ccc(-c2csc(NC(=O)COC(=O)C3=COCCO3)n2)cc1	14µM*	4µM*	-3%	3.5µM*	2%	15%
CN(C(=O)CSc1nnc(COc2ccccc2)o1)c1ccccc1	/	/	/	/	-10%	/
CC(=O)N(C)/C=C1\Sc2ccccc2C1=O	-4%	-4%	-6%	-3%	?	5%
CC(=O)c1ccc(NC(=O)/C=C/c2ccc(C)cc2)cc1	12%	-8%	10%	-5%	?	10%
CC1CCN(CCCNC(=O)c2ccc3c(Cl)c4c(nc3c2)CCCC4)CC1	/	-2%	/	1%	-3%	-4%
COc1ccc(/C=N/N2C(=O)c3ccccc3C2=O)cc1	-1%	-1%	14µM*	1%	2.1µM*	-4%
CNc1nc(-c2ccc3c(c2)CCN3C(=O)CC(C)(C)C)c(C)s1	/	-2%	1%	-10%	2%	-5%
CCS(=O)(=O)N1CCc2nc(-c3ccccc3)sc2C1	/	1.1µM*	/	0.63µM*	4.8µM*	?
CSc1cccc(NC(=O)c2sc3nc4n(c(=O)c3c2C)CCC4)c1	/	?	/	3.5µM*	27µM*	?
O=C(Nc1sc2c(c1C(=O)O)CCCCC2)c1cccs1	?	4.5µM*	-6%	?	2.7µM*	7%
O=C(Nc1cccnc1)Nc1cccc([N+](=O)[O-])c1	/	5%	/	11%	-18%	-8%
O=C(CC1C(=O)NCCN1Cc1cccc(Oc2ccccc2)c1)NCCCn1cccn1 (stereo not drawn)	/	3%	/	0%	4%	1%
SMILES	SMN2 splice enh	Rab9 prom act	KinaseGlo FLuc	NPC1 prom act	FLuc counter	ELG1 genotox
CCOC(=O)c1cc(C(=O)Nc2ccc(C)c(F)c2)nn1C	42%	2.8µM*	-4%	4µM*	7.6µM*	?
CC(=O)c1ccc(NC(=O)C(Cc2ccccc2)NS(=O)(=O)c2ccc3c(c2)CCC(=O)N3)cc1 (stereo not drawn)	10%	/	/	/	-2%	/
CC(=O)c1c(C)[nH]c(C(=O)OCCOc2ccccc2)c1C	-56%	0.32µM*	4%	0.32µM*	0.54µM*	?
Oc1ccc(Br)cc1/C=N/N1CCCCC1	17%[1.84 µM]	4.5µM*	?	?	9.5µM*	?
COc1ccc(C(CNC(=O)C(=O)Nc2ccc3c(c2)OCCO3)N2CCN(C)CC2)cc1 (stereo not drawn)	/	-9%	/	1%	4%	-2%
Cn1cccc1C(=O)OCc1ccc(C(C)(C)C)cc1	/	?	/	-35%	11µM*	?
C/C(=N\OC(=O)c1ccc(Cl)c(Cl)c1)c1sc(C)nc1C	-10%	-2%	2%	-1%	5.4µM*	1%
Cc1ccc(/C=N/NC(=O)c2cc(C)oc2C)cc1	/	24%	/	12%	4.3µM*	?
CCOc1cc(/C=C2\C(=O)N(c3ccc(C(N)=O)cc3)N=C2C)ccc1OC(=O)c1cccs1	-3%	6%	-1%	-1%	?	8%
c1cc2c3c(cccc3c1)NC(c1ccc3c(c1)OCO3)N2	/	0%	/	?	27µM*	2%
CC1CCCN(C(=O)CSc2nc3ccccc3o2)C1 (stereo not drawn)	19%	3.2µM*	-4%	2.5µM*	17µM*	?
O=C(Nc1ccc2nc(-c3ccco3)[nH]c2c1)c1ccco1	24%	?	-16%	?	7.6µM*	16µM*
Cc1cc(C(F)(F)F)c2c(N)c(C(=O)Nc3cc(C)on3)sc2n1	-43%	3.5µM*	-5%	?	?	?
CCc1ccc(/C=c2\s/c(=C\C(=O)C(C)(C)C)[nH]c2=O)cc1	10%	-4%	-2%	12%	?	-13%
Cc1ccccc1NC(=O)CSc1nnc(COc2ccc(Cl)cc2)o1	/	/	/	/	-12%	/
CN(C(=O)CSc1nc2ccccc2o1)C1CCCCC1	/	2.8µM*	/	2.2µM*	7.6µM*	?
CCC(=O)NC(=S)Nc1ccc(-c2nc3ccc(C)cc3s2)cc1	/	0.45µM*	/	0.79µM*	17µM*	?
Cc1cc(C)n2nc(C(=O)OCC(=O)N3C(C)CCCC3C)nc2n1 (stereo not drawn)	/	1%	/	-3%	1%	11%
O=C1C2=C(C(=O)c3ccccc31)C1O[C@](CCCCN3C(=O)c4ccccc4C3=O)(Cc3c1ccc1ccccc31)O2	/	0%[1.84 µM]	/	-4%[1.84 µM]	-6%[11.5 µM]	/
COc1ccc2nc(NC(=O)c3ccccc3C(=O)O)sc2c1	/	0%[1.84 µM]	/	-2%	9.5µM*	2%
CN(C)S(=O)(=O)c1cccc(NC(=O)COC(=O)CCSc2ccc(Cl)cc2)c1	-4%	2%	3%	-2%	21µM*	1%
COC(=O)c1ccc(/C=N/Nc2nc3ccccc3[nH]2)cc1	?	3.2µM*	-11%	3.2µM*	8.5µM*	21µM*
COc1ccc(CNC(=O)CN2N=C(c3ccc(Cl)cc3)CCC2=O)cc1	/	/	/	/	-11%	/
